Source: PubChem BioAssay AID1159580 (chemical genetic matrix, 2015)
Among all 5,500 compounds or so, about 2,000 (36%) were called active. Inconclusive results (about 18%) are left out. Rule as the data show it: active = normalized growth mostly below about 0.91 (no sharp cut-off); inconclusive = no clear call, values can overlap the other calls; inactive = mostly above about 0.92. Some of the results follow.

Assay: chemical genetic growth profiling, strain panel (AID 1159580);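 also: tested at 20 µM; growth read once vehicle control cultures reached saturation at 30 °C; 1 = growth at the plate median or of vehicle wells; lower values mean less growth of the strain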
Conditions: growth OD

Measured: normalized growth

NC(=O)NC(=O)Cc1ccccc1
inactive: S. cerevisiae deletion strains, locus YJR075W, strain HOC1, active compounds read low 1.01 | S. cerevisiae deletion strains, locus YKL009W, strain mrt4, active compounds read low 0.99 | S. cerevisiae deletion strains, locus YKL068W, active compounds read low 0.998 | S. cerevisiae deletion strains, locus YKL085W, strain MDH1 (second series), active compounds read low 0.994 | S. cerevisiae deletion strains, locus YKL085W, strain MDH1, active compounds read low 0.994 | S. cerevisiae deletion strains, locus YKL160W, strain elf1, active compounds read low 0.941 | S. cerevisiae deletion strains, locus YKL190W, strain CNB1, active compounds read low 1.03 | S. cerevisiae deletion strains, locus YKR001C, strain vps1, active compounds read low 0.994 | S. cerevisiae deletion strains, locus YKR026C, strain gcn3, active compounds read low 0.993 | S. cerevisiae deletion strains, locus YKR091W, strain srl3, active compounds read low 0.98 | S. cerevisiae deletion strains, locus YLL001W, strain dnm1, active compounds read low 1.02 | S. cerevisiae deletion strains, locus YLL026W, active compounds read low 0.984 | S. cerevisiae deletion strains, locus YLL041C, strain sdh2, active compounds read low 1 | S. cerevisiae deletion strains, locus YLR027C, strain aat2, active compounds read low 0.988 | S. cerevisiae deletion strains, locus YLR039C, strain RIC1, active compounds read low 1.02 | S. cerevisiae deletion strains, locus YLR058C, strain SHM2, active compounds read low 1.01 | S. cerevisiae deletion strains, locus YLR102C, strain apc9, active compounds read low 0.999 | S. cerevisiae deletion strains, locus YLR113W, strain HOG1, active compounds read low 1.01 | S. cerevisiae deletion strains, locus YLR221C, strain rsa3, active compounds read low 1.03 | S. cerevisiae deletion strains, locus YLR258W, strain gsy2, active compounds read low 0.977 | S. cerevisiae deletion strains, locus YLR262C, strain YPT6 (second series), active compounds read low 0.99 | S. cerevisiae deletion strains, locus YLR262C, strain YPT6, active compounds read low 1.05 | S. cerevisiae deletion strains, locus YLR268W, strain sec22, active compounds read low 0.985 | S. cerevisiae deletion strains, locus YLR320W, strain mms22, active compounds read low 1.02 | S. cerevisiae deletion strains, locus YLR330W, strain CHS5, active compounds read low 1.01 | S. cerevisiae deletion strains, locus YLR342W, strain FKS1 (second series), active compounds read low 1.05 | S. cerevisiae deletion strains, locus YLR342W, strain FKS1, active compounds read low 0.999 | S. cerevisiae deletion strains, locus YLR357W, strain rsc2, active compounds read low 0.949 | S. cerevisiae deletion strains, locus YLR370C, strain arc18, active compounds read low 0.966 | S. cerevisiae deletion strains, locus YLR371W, strain rom2, active compounds read low 0.997 | S. cerevisiae deletion strains, locus YLR384C, strain iki3, active compounds read low 0.982 | S. cerevisiae deletion strains, locus YLR418C, strain cdc73, active compounds read low 0.998 | S. cerevisiae deletion strains, locus YML016C, strain PPZ1, active compounds read low 1.01 | S. cerevisiae deletion strains, locus YML032C, strain rad52, active compounds read low 1 | S. cerevisiae deletion strains, locus YML120C, strain ndi1, active compounds read low 1.01 | S. cerevisiae deletion strains, locus YML124C, strain tub3, active compounds read low 0.996 | S. cerevisiae deletion strains, locus YMR058W, strain fet3, active compounds read low 0.978 | S. cerevisiae deletion strains, locus YMR078C, strain ctf18, active compounds read low 0.997 | S. cerevisiae deletion strains, locus YMR125W, strain sto1, active compounds read low 0.957 | S. cerevisiae deletion strains, locus YMR129W, active compounds read low 0.966 | S. cerevisiae deletion strains, locus YMR205C, strain PFK2, active compounds read low 1.01 | S. cerevisiae deletion strains, locus YMR223W, strain ubp8, active compounds read low 1.01 | S. cerevisiae deletion strains, locus YMR231W, strain pep5, active compounds read low 1 | S. cerevisiae deletion strains, locus YMR263W, strain SAP30, active compounds read low 1.01 | S. cerevisiae deletion strains, locus YMR307W, strain GAS1, active compounds read low 1.08 | S. cerevisiae deletion strains, locus YNL067W, strain RPL9B, active compounds read low 1.02 | S. cerevisiae deletion strains, locus YNL071W, strain lat1, active compounds read low 0.995 | S. cerevisiae deletion strains, locus YNL128W, strain TEP1, active compounds read low 1 | S. cerevisiae deletion strains, locus YNL153C, strain GIM3, active compounds read low 1.03 | S. cerevisiae deletion strains, locus YNL183C, strain NPR1, active compounds read low 0.94 | S. cerevisiae deletion strains, locus YNL209W, strain ssb2, active compounds read low 0.975 | S. cerevisiae deletion strains, locus YNL233W, strain BNI4, active compounds read low 1.01 | S. cerevisiae deletion strains, locus YNL248C, strain rpa49, active compounds read low 0.917 | S. cerevisiae deletion strains, locus YNL250W, strain rad50, active compounds read low 0.992 | S. cerevisiae deletion strains, locus YNL271C, strain bni1, active compounds read low 0.992 | S. cerevisiae deletion strains, locus YNL298W, strain CLA4, active compounds read low 1 | S. cerevisiae deletion strains, locus YNL307C, strain MCK1, active compounds read low 0.994 | S. cerevisiae deletion strains, locus YNL322C, strain KRE1 (second series), active compounds read low 0.965 | S. cerevisiae deletion strains, locus YNL322C, strain KRE1, active compounds read low 1.01 | S. cerevisiae deletion strains, locus YNR049C, strain mso1, active compounds read low 0.962 | S. cerevisiae deletion strains, locus YNR052C, strain pop2, active compounds read low 0.989 | S. cerevisiae deletion strains, locus YOL006C, strain TOP1, active compounds read low 1.14 | S. cerevisiae deletion strains, locus YOL012C, strain htz1 1.28 | S. cerevisiae deletion strains, locus YOL147C, strain pex11, active compounds read low 0.997 | S. cerevisiae deletion strains, locus YOR001W, strain rrp6, active compounds read low 1.02 | S. cerevisiae deletion strains, locus YOR061W, strain CKA2, active compounds read low 1 | S. cerevisiae deletion strains, locus YOR069W, strain VPS5, active compounds read low 1 | S. cerevisiae deletion strains, locus YOR070C, strain gyp1, active compounds read low 0.996 | S. cerevisiae deletion strains, locus YOR080W, strain dia2, active compounds read low 0.986 | S. cerevisiae deletion strains, locus YOR083W, strain WHI5, active compounds read low 0.913 | S. cerevisiae deletion strains, locus YOR106W, strain vam3, active compounds read low 0.96 | S. cerevisiae deletion strains, locus YOR136W, strain idh2, active compounds read low 0.995 | S. cerevisiae deletion strains, locus YOR144C, strain elg1, active compounds read low 0.994 | S. cerevisiae deletion strains, locus YOR184W, strain ser1, active compounds read low 0.988 | S. cerevisiae deletion strains, locus YOR231W, strain MKK1, active compounds read low 0.988 | S. cerevisiae deletion strains, locus YOR265W, strain rbl2, active compounds read low 0.99 | S. cerevisiae deletion strains, locus YOR270C, strain vph1, active compounds read low 0.979 | S. cerevisiae deletion strains, locus YOR290C, strain snf2, active compounds read low 0.936 | S. cerevisiae deletion strains, locus YOR316C, strain cot1, active compounds read low 0.994 | S. cerevisiae deletion strains, locus YPL051W, strain arl3, active compounds read low 0.974 | S. cerevisiae deletion strains, locus YPL055C, strain LGE1, active compounds read low 1.08 | S. cerevisiae deletion strains, locus YPL078C, strain atp4, active compounds read low 0.955 | S. cerevisiae deletion strains, locus YPL106C, strain sse1, active compounds read low 0.992 | S. cerevisiae deletion strains, locus YPL240C, strain hsp82, active compounds read low 0.997 | S. cerevisiae deletion strains, locus YPL241C, strain CIN2, active compounds read low 1.03 | S. cerevisiae deletion strains, locus YPL256C, strain CLN2, active compounds read low 0.96 | S. cerevisiae deletion strains, locus YPR119W, strain clb2, active compounds read low 1 | S. cerevisiae deletion strains, locus YPR141C, strain kar3, active compounds read low 0.988 | S. cerevisiae deletion strains, locus YPR163C, strain tif3, active compounds read low 0.995 | S. cerevisiae deletion strains, locus YPR167C, strain met16, active compounds read low 0.996 | S. cerevisiae deletion strains, strain wtn01, active compounds read low 0.976 | S. cerevisiae strains, strain wild type, active compounds read low 1.06
